Screening data as filed in PubChem.
Most compounds without a hit are left out; they make up all but 19% or so of the library.
Shiga inhibitor: blocks Shiga toxin action in Vero cells. Vero cells, Shiga toxin protein synthesis inhibition reporter. inhibition, % at 38.7 µM. 9.2% of 290,000 active. AID 2315; in the data active = inhibition mostly above about 28%, no sharp cut-off; inactive = mostly below about 43%
Pf growth 96h: P. falciparum growth inhibition at 96 hours | Potency, µM (titrated, usually from 28.7 µM), most hits filed as inhibitors | 6.9% of 320,000 active | AID 504834 | P. falciparum luciferase reporter growth, 96 h
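Delayed-death screen, second-generation endpoint: infected erythrocytes, 2% hematocrit, 0.05% parasitemia final; 96 hours at 37 C, 5% CO2; luciferase detection reagent; luminescence decrease equals reduced growth.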
Pf growth 48h: P. falciparum growth inhibition at 48 hours (one generation); P. falciparum luciferase growth in erythrocytes, 48 h; Potency, µM (top dose mostly 28.7 µM), hits mostly inhibitors; 5.9% of 310,000 active; AID 504832
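Compounds are pin-transferred into medium, infected erythrocytes (2% hematocrit, 0.1% parasitemia final) are added, and plates sit one parasite generation at 37 C in 5% CO2. Detection reagent is then added and luminescence measured.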
Lassa entry inh: Lassa virus entry inhibition; Lassa virus pseudotype entry inhibition, cell reporter; AID 540256; 1.2% of 300,000 active; Potency, µM (series often up to 37.9 µM), hits mostly inhibitors; calls by dose curve; tested in HEK293 cells; also: nearly all actives have a fitted effect of over 50% in size
MARV entry inh: blocks Marburg virus binding to or entry into cells; Marburg virus pseudotyped entry inhibition, cell reporter; Potency, µM (top dose mostly 37.8 µM), most hits filed as inhibitors; 1.8% of 300,000 active; calls by dose curve; tested in HEK293 cells
CHX counter: counter-screen hit for Shiga toxin inhibitors, cycloheximide; 12% of 300,000 active; max response, %; cell reporter, cycloheximide protein synthesis inhibition counterscreen; AID 2314; in the data active = max response mostly above about 13%, no sharp cut-off; inactive = mostly below about 14%; also: read at 38.3 µM for the half of the compounds with a filed dose
Numbers stand for hits; . = inactive; ? = inconclusive; / = no result shown; [ ] = dose if it differs, or a comment. Unless noted, calls follow the shape of the dose curve; as a rule, active = well fitted inhibition curve with a large enough effect; inconclusive = small, poorly fitted or top-dose-only effect, or another doubt; inactive = no such curve, though single readings can be large or run the other way.

SMILES | Shiga inhibitor | Pf growth 96h | Pf growth 48h | Lassa entry inh | MARV entry inh | CHX counter
CC1CN(C(=O)c2ccccc2Nc2ccc(SC(F)F)cc2)CC(C)O1 (stereo not drawn) | . | ? | ? | . | ? | .
CC(NC(=O)Nc1ccc(F)cc1)C(c1cccs1)N1CCCC1 (stereo not drawn) | . | ? | . | . | . | .
Cc1c(C#N)c2ccccc2n1CCOc1ccccc1F | . | 2.94µM | 1.17µM | . | ? | .
CC(C)c1ccc(N(C(=O)c2csnn2)C(C(=O)NC2CCCC2)c2ccncc2)cc1 (stereo not drawn) | 65.8 | . | . | . | . | 30.3
CNS(=O)(=O)/C=C/c1ccccc1 | . | . | . | . | ? | .
c1cn2c(NC3CCCCC3)c(-c3ccc(SC4CCCCC4)cc3)nc2cn1 | / | ? | 3.7µM | / | / | /
Oc1ccccc1N1CCN(C(=S)NCCc2ccccc2)CC1 | 31.5 | . | . | . | . | 27.2
Cn1c(SCC(=O)N(C2CCCCC2)C2CCCCC2)nnc1-c1cccs1 | . | / | 12µM | ? | ? | .
CCCCC(=O)NCCNc1nc2c(c(=O)n(C)c(=O)n2C)n1Cc1ccccc1 | . | .[5.75 µM] | ? | . | ? | .
COCCNC(=O)/C(C#N)=C/c1cccs1 | . | . | . | . | . | 13.7
COc1ccc(C(C)=O)cc1CSc1nc2ccccc2c(=O)n1-c1cccc(C)c1 | . | ? | . | . | . | .
O=C1c2cccc(OCC(=O)N3N=C(c4cccs4)CC3c3ccc(F)cc3)c2CCN1Cc1cccnc1 (stereo not drawn) | . | ? | 1.47µM | ? | ? | .
CSc1nnc(-c2cc3c(s2)-c2ccccc2CC3)o1 | 80 | . | . | . | . | 25
CN(C)CCCOC1C(C(O)CO)OC2OC(C)(C)O[C@@H]21 (stereo partly drawn) | / | . | . | / | / | /
CC1CCCCN1C(=O)COC(=O)/C=C/c1ccc2ccccc2n1 (stereo not drawn) | 47.7 | ? | . | / | / | 47.8
Cc1ccc2nc(-c3ccc(F)cc3)c(NC(C)(C)CC(C)(C)C)n2c1 | / | / | / | . | . | /
CCN1CCN(c2cc(C)c3cc(NC(=S)N4CCC5(CC4)OCCO5)ccc3n2)CC1 | . | ? | ? | / | / | .
COc1ccc(C(CNC(=O)c2cccc(NS(=O)(=O)c3ccccc3)c2)N(C)C)cc1 (stereo not drawn) | . | . | . | . | ? | 16
CC(=O)c1c(C)oc2ccc(N(C(=O)C3CCCCC3)S(=O)(=O)c3cc([N+](=O)[O-])ccc3C)cc12 | . | 3.7µM | . | . | . | .
CNc1nc(N)c([N+](=O)[O-])c(N2CCCCCC2)n1 | . | . | . | / | / | .
CC(=O)C(Sc1nn(C)c(=S)s1)C(=O)Nc1ccccc1 (stereo not drawn) | 113 | ? | . | . | ? | 51
CCOC(=O)c1[nH]c2ccc(Cl)cc2c1NC(=O)/C=C/c1ccc2c(c1)OCO2 | . | . | . | ? | ? | .
CCOC(=O)C1(Cc2cccc(Cl)c2)CCCN(C(=O)c2cnn(CC)c2)C1 (stereo not drawn) | 39 | . | . | . | . | 22
Cc1nc(NC(=O)c2cccc(Cl)c2)sc1C(=O)N1CCCCC1 | . | . | ? | / | / | .
CCCn1nnnc1NCc1ccc(N(C)C)cc1 | . | ? | . | . | . | .
SMILES | Shiga inhibitor | Pf growth 96h | Pf growth 48h | Lassa entry inh | MARV entry inh | CHX counter
Cc1cc(C(=O)NCC(=O)OC(C)C(=O)N2CCOCC2)ccc1[N+](=O)[O-] (stereo not drawn) | / | 7.4µM | ? | / | / | /
COc1ccc2c(c1)C(C)=CC(C)(C)N2C(=O)CSc1nnc(-c2ccc(C)cc2)o1 | . | . | 9.3µM | . | . | .
COc1ccc(Cn2c(=O)n(Cc3ccco3)c(=N)c3c4c(sc32)COC(C)(C)C4)cc1 | . | 13µM | 5.9µM | ? | . | .
CCOc1ccc(C(=O)c2cn(CC(=O)Nc3ccc(Cl)cc3)c3cc4c(cc3c2=O)OCCO4)cc1 | / | / | / | . | . | /
NC(=S)Nc1cccc(O)c1 | . | . | . | / | / | .
O=C1NCCN(Cc2ccc(Cl)c(F)c2)C1CC(=O)N1CCCO1 (stereo not drawn) | . | ? | . | . | . | 13
Cc1nc2ccccn2c1C(=O)OCC#N | . | . | . | / | / | .
O=S(=O)(NCC(c1ccco1)S(=O)(=O)c1cccs1)c1ccc(Cl)cc1 (stereo not drawn) | / | / | / | . | / | /
CCOC(=O)C1=C(c2ccccc2)N=C2SCC(=O)N2C1c1ccc(OCC)c(OCC)c1 (stereo not drawn) | . | / | . | . | . | .
COCCCn1c(N)c(-c2nc3ccccc3n2C)c2nc3ccccc3nc21 | . | / | ? | . | ? | .
Cc1ccccc1NC(=O)c1ccc2nccnc2c1 | . | ? | . | . | . | .
CC(C)Oc1cccc(-c2cc(C(=O)NN3CCOCC3)c3ccccc3n2)c1 | . | ? | . | . | . | 12.4
COc1ccc(CCNC(=O)CSc2nc(C)cc(C)n2)cc1OC | . | . | . | / | / | .
O=[N+]([O-])c1ccc(-c2nc3ccc([N+](=O)[O-])cc3[nH]2)cc1 | . | ? | ? | ? | . | 40
Cc1nc2ccccc2n1C(=O)c1ccc(Cl)cc1[N+](=O)[O-] | . | . | . | . | . | .
Cc1ccc(CNc2nc3ccccc3n2C)cc1 | . | . | . | / | / | 23
Cc1ccc(C(=O)OCC(=O)Nc2cc(S(=O)(=O)N3CCOCC3)ccc2C)cc1 | . | . | . | / | / | .
O=C(CCN1C(=O)S/C(=C/c2ccccc2)C1=O)Nc1ccc(O)c(C(=O)O)c1 | . | ? | . | . | . | .
CSc1ccc(C(=O)/C=C/c2ccc(N)cc2)cc1 | 76.8 | . | . | . | ? | 54.6
CCOc1ccc(NC(=S)Nc2ccc(Br)cc2Cl)cc1 | . | . | . | . | . | .
Cc1cc(OCC(=O)N(C)C)c2c(-c3ccccc3)cc(=O)oc2c1 | . | 10µM | / | / | . | .
Cc1cc(/C([O-])=C(/C(=S)Nc2ccccc2)[n+]2ccccc2)c(C)n1-c1ccccc1 | . | ? | / | . | . | 29
Cc1cccc(N(CC(=O)NC(C)C)C(=O)CCC(=O)Nc2nccs2)c1 | . | ? | 9.3µM | / | / | .
COc1ccc(C(=O)N/C(=C\c2ccc3c(c2)OCO3)C(=O)Nc2ccc(C(=O)O)cc2)cc1 | . | ? | .[5.75 µM] | . | . | .
COCCCN(C(=O)CCSc1ccc(F)cc1)c1c(N)n(Cc2ccccc2)c(=O)[nH]c1=O | / | ? | 12µM | . | . | /
SMILES | Shiga inhibitor | Pf growth 96h | Pf growth 48h | Lassa entry inh | MARV entry inh | CHX counter
COc1cccc(CNC(=O)Cc2ccc(NC(=O)C3=C(C)OCCS3)cc2)c1 | 41 | ? | . | / | / | 29
COc1ccc(C(=O)NCCC2=CCCCC2)cc1OC1CCN(C(C)C)CC1 | 42 | . | ? | . | ? | 42
COc1ccccc1NC(=O)Nc1ccnn1C1CCN(C(=O)c2ccccn2)CC1 | . | . | . | . | . | .
CCOC(=O)c1c(C)nc2sc3c(=O)n(-c4ccc(OC)cc4)cnc3c2c1-c1ccc(OC)cc1 | . | 12µM | ? | . | . | .
Cc1cc(=O)[nH]c(SCc2nc3ccccc3s2)n1 | . | . | . | . | . | 16
Cc1cccc(C(=O)Nc2ccc(O)cc2C(=O)O)c1 | . | ? | . | . | ? | .
CCOc1cccc(C(=O)NCc2ccccc2)c1 | . | . | . | . | . | .
COc1cccc(CNC(=O)CCc2ccc(OC)c(OC)c2)c1 | . | . | / | ? | . | .
COC(=O)c1c(NC(=O)c2ccco2)sc2c1CCC2 | . | / | . | . | . | .
